SENP6 inh: inhibitors of human SENP6 protease. Recombinant SENP6 catalytic domain, aminoluciferin luminescence. inhibition, % at 10 µM. actives 1.8% (n = 330,000). AID 2599;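 active = inhibition above about 50% at the single tested dose, limit read from the data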
SENP8 block-1: inhibitors of human SENP8 protease | Q96LD8 | purified SENP8, Z-RLRGG-aminoluciferin cleavage, luminescence | inhibition, % at 10 µM | actives 1.2% (n = 330,000); in the data active = inhibition above about 50%
Target sequence (Q96LD8 whole entry, looked up): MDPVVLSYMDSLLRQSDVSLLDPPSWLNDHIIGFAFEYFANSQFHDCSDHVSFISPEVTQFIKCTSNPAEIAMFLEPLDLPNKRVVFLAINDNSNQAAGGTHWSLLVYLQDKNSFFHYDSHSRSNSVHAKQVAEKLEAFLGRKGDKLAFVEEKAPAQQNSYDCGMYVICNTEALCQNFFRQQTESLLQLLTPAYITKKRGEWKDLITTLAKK
SENP7 inh: inhibitors of human SENP7 protease; Q9BQF6; recombinant SENP7, Z-RLRGG-aminoluciferin luminescence, 40 min; inhibition, % at 5 µM; actives 1.5% (n = 330,000); AID 434973;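 active = inhibition above about 50% at the single test dose, limit read from the data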
HSP90 refold inh: inhibitors of HSP90 luciferase refolding in rabbit reticulocyte lysate; luciferase refolding luminescence, 3 h; actives 0.91% (n = 290,000); inhibition, % at 5.6 µM;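 active = inhibition above the screen-wide mean plus 3 SD, computed separately per campaign, cut at about 16% in these data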;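 also: inhibitors lower the luminescence because luciferase stays unfolded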
LGR2 antag: inhibitors of bursicon-induced Drosophila LGR2 receptor cAMP signaling. AID 720647. actives 0.35% (n = 380,000). inhibition, % at 9.99 µM. HEK293 LGR2, CRE-luciferase, bursicon-stimulated, 4 h;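 active = drop in luminescence signal, shown as inhibition above about 50% in the replicate tests, limit read from the data, passing the limit was not always enough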;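 also: agonist challenge used bursicon conditioned medium at about half maximal strength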
SENP8 block-2: SENP8 (human) protease inhibition | Q96LD8 | recombinant SENP8, Nedd8 substrate fluorescence | inhibition, % at 20 µM | actives 0.64% (n = 360,000) | AID 602440; in the data active = inhibition mostly above about 40%, no sharp cut-off; inactive = mostly below about 27%
SENP8 confirm: confirmation of human SENP8 protease inhibitors; shares compounds with SENP7 inh; Recombinant SENP8, Z-RLRGG-aminoluciferin luminescence, 60 min; inhibition, % at 12.5 µM; actives 40% (n = 6,200); AID 488912;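 active = mean inhibition across replicates above about 50%, limit read from the data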
SENP6 confirm: confirmation of human SENP6 protease inhibitors. inhibition, % at 12.5 µM. recombinant SENP6, Z-RLRGG-aminoluciferin luminescence. shares compounds with SENP7 inh. actives 58% (n = 6,200). AID 488915
SENP7 conf: confirmation of human SENP7 protease inhibitors. inhibition, % at 12.5 µM. shares compounds with SENP7 inh. actives 69% (n = 6,200). recombinant SENP7, Z-RLRGG-aminoluciferin luminescence, 40 min
Casp3 SENP sel: selectivity test for SENP inhibitors: human caspase-3 inhibition. purified caspase-3, Z-DEVD-aminoluciferin luminescence, 60 min. AID 488918. actives 60% (n = 6,200). inhibition, % at 12.5 µM. shares compounds with SENP7 inh;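 active = mean inhibition above about 50%, limit read from the data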
Target sequence (P42574 28-227 limits assumed): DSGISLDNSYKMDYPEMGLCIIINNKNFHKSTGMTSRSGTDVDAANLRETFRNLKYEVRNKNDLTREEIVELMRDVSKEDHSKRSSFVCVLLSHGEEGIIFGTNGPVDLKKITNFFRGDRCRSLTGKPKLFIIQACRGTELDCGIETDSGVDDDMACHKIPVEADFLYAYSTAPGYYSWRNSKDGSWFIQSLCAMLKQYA
SENP luc ctr: counter-screen for SENP inhibitors: luminescence interference; shares compounds with SENP7 inh; Pre-incubated SENP8/Z-RLRGG-aminoluciferin, luciferase luminescence interference; inhibition, % at 12.5 µM; actives 39% (n = 6,200); AID 488919;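 active = mean inhibition above about 50% when retested at one dose, limit read from the data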
Of the large screens only hits and unclear results are named; the others gave an inactive call (follow-up assays come after a bar, where shown). Only some compounds are listed: those with a hit (about 2.3% of all), similar ones and a draw of the others.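 The calls were made as follows, unless noted: active = mean inhibition above about 50% in the one-dose retest (limit read from the data); inactive = the rest.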

COc1ccc(S(=O)(=O)N(C)C[C@@H]2Oc3ncc(C#CC4(O)CCCC4)cc3C(=O)N([C@@H](C)CO)C[C@@H]2C)cc1	none (no result: SENP6 inh, SENP8 block-1, SENP7 inh, HSP90 refold inh, SENP8 block-2)
CNC[C@H]1OCCCC[C@H](C)Oc2ccc(NC(=O)Nc3c(C)noc3C)cc2C(=O)N([C@H](C)CO)C[C@@H]1C	none (no result: SENP6 inh, SENP8 block-1, SENP7 inh, HSP90 refold inh, SENP8 block-2)
Cc1cc(C(=O)Nc2ccccc2)oc1C	SENP6 inh 64 (no result: LGR2 antag) | SENP8 confirm 58 | SENP6 confirm 55 | SENP7 conf 87 | Casp3 SENP sel 83 | SENP luc ctr 61
CCc1ccc(/C=C2/SC(=S)N(CCC(=O)Nc3cccc(C(=O)O)c3)C2=O)cc1	SENP8 block-1 79.2, SENP7 inh 52.3, SENP8 block-2 21.4 | SENP8 confirm inactive | SENP6 confirm inactive | SENP7 conf inactive | Casp3 SENP sel inactive | SENP luc ctr inactive
Oc1cccc(NC(=S)Nc2ccc(SC(F)F)cc2)c1	none
COc1ccc(C(=O)O/N=C(\N)c2ccc(Br)cc2)cc1	none
COc1ccccc1NC(=O)c1ccc2c(c1)OCO2	SENP6 inh 59.8, SENP7 inh 50.6 | SENP8 confirm 50.8 | SENP6 confirm inactive | SENP7 conf 83.5 | Casp3 SENP sel 79.3 | SENP luc ctr 60.5
O=C(CNC(=O)c1ccccc1Cl)N/N=C/c1ccc([N+](=O)[O-])s1	SENP6 inh 70 | SENP8 confirm inactive | SENP6 confirm inactive | SENP7 conf inactive | Casp3 SENP sel inactive | SENP luc ctr inactive
COc1ccc(CNC(=O)c2c(C)oc3c2C(=O)c2ccccc2C3=O)cc1	SENP6 inh 66, LGR2 antag 77, SENP8 block-2 64 | SENP8 confirm inactive | SENP6 confirm 61 | SENP7 conf inactive | Casp3 SENP sel 70 | SENP luc ctr inactive
C[C@H]1CN([C@@H](C)CO)C(=O)Cc2cc(NC(=O)CCCCCC(=O)Nc3ccccc3N)ccc2O[C@H]1CN(C)C(=O)Nc1ccccc1	none (no result: SENP6 inh, SENP8 block-1, SENP7 inh, HSP90 refold inh, SENP8 block-2)
Cc1nonc1C(=O)N/N=C/c1ccc(O)cc1O	SENP6 inh 97, SENP7 inh 100 | SENP8 confirm 98 | SENP6 confirm 98 | SENP7 conf 102 | Casp3 SENP sel 98 | SENP luc ctr 97
CC(=O)N(C)C[C@@H]1Oc2ncc(C#CCc3ccccc3)cc2C(=O)N([C@@H](C)CO)C[C@H]1C	none (no result: SENP6 inh, SENP8 block-1, SENP7 inh, HSP90 refold inh, SENP8 block-2)
C[C@@H]1CN([C@@H](C)CO)C(=O)c2cccc(NC(=O)C3CCCCC3)c2O[C@H]1CN(C)S(=O)(=O)c1ccccc1	none (no result: SENP6 inh, SENP8 block-1, SENP7 inh, HSP90 refold inh, SENP8 block-2)
CSc1nccc(N/N=C/c2ccccc2)n1	SENP6 inh 64, SENP8 block-1 53, SENP7 inh 74 | SENP8 confirm inactive | SENP6 confirm inactive | SENP7 conf 81 | Casp3 SENP sel 69 | SENP luc ctr inactive
Cc1cnc(C(=O)Nc2ccccc2F)cn1	SENP6 inh 68 (no result: LGR2 antag) | SENP8 confirm inactive | SENP6 confirm inactive | SENP7 conf 74 | Casp3 SENP sel 75 | SENP luc ctr inactive
CCc1ccc(/C=C2/SC(=S)N(CCC(=O)Nc3ccc(C(=O)O)cc3)C2=O)cc1	SENP8 block-1 84.9, SENP7 inh 74.5 | SENP8 confirm inactive | SENP6 confirm inactive | SENP7 conf inactive | Casp3 SENP sel inactive | SENP luc ctr inactive
CNc1nc(-c2ccc(Cl)cc2)cs1	SENP6 inh 62 (no result: LGR2 antag) | SENP8 confirm 54 | SENP6 confirm 58 | SENP7 conf 82 | Casp3 SENP sel 51 | SENP luc ctr inactive
Oc1ccc(O)c(C=NNC(=S)NC2CC3CC2C2C=CCC32)c1 (stereo not drawn)	none (no result: SENP6 inh, SENP8 block-1, SENP7 inh, HSP90 refold inh)
